Assay outcomes deposited in PubChem BioAssay by Small Molecule Screening Facility, UW Madison.
This is one part of a sample in which hits are shown more often than they occur.
RMI-FANCM inh – disruptors of RMI1/RMI2 association with MM2 peptide – biochemical, fluorescence polarization, human, primary screen; RMI core complex with F-MM2 peptide; stronger effect = lower value; RMI core complex (RMI1/RMI2) binding to FANCM MM2 peptide, human; actives 0.58% (n = 70,000); AID 1159607, 2016; FP signal (polarization) at 33 µM; in the data active = FP signal below about 40
* = called active by the depositor; ! = not confirmed by another sample.

SMILES	RMI-FANCM inh
Cc1coc(C)c1C(=O)O	57
O=C(O)c1ccc2c(c1)OCCO2	53
Fc1cc2[nH]cnc2cc1Cl	62
COC(=O)c1sc(-c2ccccc2)cc1NC(=O)c1cc2c(ccc3ccccc32)oc1=O	31*
CCOC(=O)c1c(NC(=O)c2cc(S(=O)(=O)C(C)C)c(SC)s2)sc(C)c1C	37*
O=c1c2nnc(-c3ccc(Cl)cc3)n2ccn1-c1ccc(F)cc1	63
Cc1ccc(S(=O)(=O)N(C)C)cc1	56
C[C@]12CC=CCC1CCC1C2CC[C@](C)(C(=O)O)C1/C=C1/Nc2ccccc2C1=O (stereo not given in full)	35*!
OC(c1nc2ccccc2[nH]1)C(O)c1nc2ccccc2[nH]1 (stereo not given)	54
COCCCN1C(=O)/C(=C/N2CCN(c3ccccc3)CC2)SC1=S	98
O=C1/C(=C/c2ccc(Cl)cc2)Oc2cc(O)ccc21	-17
N#C/C(=C\c1ccc(C#N)cc1)c1nc2ccccc2s1	71
O=C1c2ccccc2C(=O)c2cc(S(=O)(=O)NCc3ccco3)ccc21	59
Cn1c(-c2ccccc2)c[nH]c1=S	60
COc1ccc(CCC(=O)Nc2cc(-c3ccco3)nn2-c2nc(C)c(C)c(=O)[nH]2)cc1	41
O=c1c2scc(-c3ccc(Cl)cc3)c2ncn1CCOc1ccccc1	68
O=c1c(-c2ccccc2)coc2cc(O)cc(O)c12	33*
CCCCc1nc(SCC)c2c(=O)n(C)c(=O)n(C)c2n1	98
O=C(CCCN1C(=O)/C(=C2\SC(=S)N(CCCC(=O)Nc3cccc(C(=O)O)c3)C2=O)SC1=S)Nc1cccc(C(=O)O)c1	54
CC(=O)N1CCN(c2c(C)cnc3c2c(=O)n(CC(N)=O)c(=O)n3C)CC1	63
Cc1cc(NC(=O)c2cccs2)n(-c2nc3c(cnn3-c3cccc(Cl)c3)c(=O)[nH]2)n1	64
O=C(Cc1ccc(F)cc1)Nc1nc(-c2cc(Cl)sc2Cl)cs1	58
COc1ccc(Nc2nn3c(=O)c4cc(OC)c(OC)cc4nc3s2)cc1	87
NC[C@@H]1O[C@H](O[C@@H]2[C@@H](CO)OC(O[C@@H]3[C@@H](O)[C@H](N)C[C@H](N)[C@H]3O[C@H]3O[C@H](CO)[C@@H](O)[C@H](O)[C@H]3N)[C@@H]2O)[C@H](N)[C@@H](O)[C@@H]1O (stereo not given in full)	58
COc1ccc(C)cc1S(=O)(=O)N1CCN(c2ccc(-c3ccncc3)nn2)CC1	67
SMILES	RMI-FANCM inh
CCCCCCCCCCCCCCCC[N+](C)(C)C	34*
CCCS(=O)(=O)c1csc(C(=O)OC)c1NNC(=O)c1cc(Cl)cc(Cl)c1	56
Cc1ccc(-c2ccc(=O)n(Cc3nc(-c4ccccc4Br)no3)n2)cc1	70
CSc1cccc(NC(=O)CSc2nnc([C@H](Cc3ccccc3)NC(=O)OC(C)(C)C)o2)c1	62
Cc1cc(NC(=O)C(=O)NCC2CCCO2)c2ccccc2n1 (stereo not given)	54
C[C@]12CCC3c4ccc(O)cc4CCC3C1CCC2=O (stereo not given in full)	65
O=C(O)c1cccc2cccc(C(=O)O)c12	53
O=C(Nc1sc2ccccc2c(=O)c1-c1ccc2c(c1)OCO2)c1cccs1	64
COc1cccc(CSc2nc(CC(=O)Nc3ccc(C)c(C)c3)cc(=O)[nH]2)c1	64
O=S(=O)(N/N=C\c1cc(Br)ccc1O)c1ccccc1	59
FC(F)(F)c1nc2ccccc2n1Cc1ccc(Cl)cc1	60
O=C(O)c1cc(I)ccn1	56
CN1C(=O)c2cccc(NC(=O)c3cccc(Cl)c3)c2C1=O	73
O=C(Cc1csc(SCc2ccc(Br)cc2)n1)Nc1nccs1	21*
O=C(Cn1cnc2c(sc3ncccc32)c1=O)Nc1ccc(F)cc1Cl	62
Cc1cc(NC(=O)c2cc3ccccc3o2)n(-c2nc3c(cnn3-c3cccc(Cl)c3)c(=O)[nH]2)n1	63
Cc1cc(C)n(C(=O)c2ccc([N+](=O)[O-])c(C)c2)n1	60
O=C(NCCSc1c(-c2ccccc2)[nH]c2ccccc12)c1ccc(-c2ccccc2)cc1	59
O=C(O)c1cc(O)c2c(c1)[C@@H]([C@H]1c3cc(C(=O)O)cc(O)c3C(=O)c3c(O[C@H]4O[C@H](CO)[C@@H](O)[C@H](O)[C@H]4O)cccc31)c1cccc(O[C@H]3O[C@H](CO)[C@@H](O)[C@H](O)[C@H]3O)c1C2=O	22*
COc1ccc(F)cc1S(=O)(=O)N1CCN(c2ccc(-c3ccc(F)cc3)nn2)CC1	81
Clc1ccc2c(Nc3ccc4c(c3)OCO4)ccnc2c1	58
NC(=O)c1c(NC(=O)C2CCN(S(=O)(=O)c3ccc(Cl)s3)CC2)sc2c1CCCC2	80
COc1ccc2nc(N3CCN(C(=O)c4ccc(-c5ccccc5)cc4)CC3)sc2c1	65
Oc1ccc(C2=Nc3ccccc3SC(c3ccccc3)C2)cc1 (stereo not given)	55
CCOC(=O)c1ccc(NC(=O)CCc2c(C)[nH]c(=O)[nH]c2=O)cc1	64
SMILES	RMI-FANCM inh
O=C(Nc1nc2c(s1)Cc1ccccc1-2)c1nc2ccccc2s1	-62*
Nc1nc2[nH]c(=O)cnc2c(=O)[nH]1	50
COc1ccc(-c2cc(-c3ccc(OC)cc3)c3c(N)c(C(=O)c4ccc(Cl)cc4)sc3n2)cc1	500
Cn1c(=O)c2c(O)c(C=Nc3cccc(Cl)c3Cl)c(=O)n(C)c2n(C)c1=O	45
Cc1ccc2occ(C=O)c(=O)c2c1	17*
N#CCn1cnc2c(-c3ccccc3)csc2c1=O	62
O=C(CSc1ncnc2c1nnn2Cc1ccccc1F)N1CCOCC1	62
COc1cccc2c(=O)n(C)ccc12	54
COc1ccc(C(=O)SC2=NC(C)CC(=O)N2)cc1OC (stereo not given)	68
CC(C)c1cc(=O)[nH]c(-n2nc(-c3cccs3)cc2NC(=O)/C=C\c2ccc3c(c2)OCO3)n1	26*
COC(=O)Cn1c(=NC(=O)c2ccnn2C)sc2cc(S(N)(=O)=O)ccc21	73
O=C1OC(=O)c2c(Oc3ccccc3)cc3c4c(c(Oc5ccccc5)cc1c24)C(=O)OC3=O	30*
CSc1ncc(C#N)c2nc(-c3ccc(N(C)C)cc3)nn12	-1*
CCOc1ccc(N=C2NC(=O)S/C2=C\C=C\c2ccccc2)cc1	66
Cc1cc(NC(=O)C(=O)c2c[nH]c3ccccc23)n(-c2nc3c(c(=O)[nH]2)CCC3)n1	47
CC(=O)c1cccc(NC(=O)Cc2cc(=O)[nH]c(SCc3cccc(Cl)c3)n2)c1	63
CCC1=C(C(=O)OC)C(c2cccs2)n2ncnc2N1 (stereo not given)	62
O=C(/C=C\c1ccco1)/C=C/c1ccc(-c2ccc(Br)cc2)o1	8*
NNc1nc2cc3c(cc2s1)OCCO3	-6*
O=c1cc(O)n(Cc2ccco2)c(=S)[nH]1	26*
C(/C=C/c1ccco1)=N/Nc1nnc(-c2ccccc2)c(-c2ccccc2)n1	21*
CC(=O)Nc1cccc(NC(=O)CSc2nc(CC(=O)NCC3CCCCC3)cs2)c1	64
O=C(Nc1ccc(F)cc1)c1sc(Nc2ccccc2)nc1-c1ccccc1	71
c1c2c(cc3sc(N4CCN(c5nc6cc7c(cc6s5)OCCO7)CC4)nc13)OCCO2	63
CCN1CCN(CCC(=O)Nc2sc(C(=O)OC)c(C)c2C(=O)OC)CC1	82
C=CCn1c(SCC(=O)Nc2ccc(C(C)(C)C)cc2)nc2scc(-c3ccc(C)o3)c2c1=O	74
